This excerpt belongs to a sample that is enriched for hits.
Tb PYK inh: blocks Trypanosoma brucei pyruvate kinase; 410,000 tested, 0.12% active; AID 624173; Potency, µM (highest dose often 76.8 µM), most hits filed as inhibitors; TbPYK enzyme, Kinase-Glo Plus ATP luminescence, 45 min; Q57TT1; further: nearly all actives have a fitted effect of over 50% in size
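TbPYK + substrate in 50 mM TEA pH 7.2, 100 mM KCl, 10 mM MgCl2, 0.05% BSA, 0.01% Tween-20; cpd pinned; ADP 130 uM final; 45 min RT; Kinase-Glo Plus 10 min; luminescence endpoint.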
Sm TGR inh: S. mansoni TGR enzyme inhibition | 360,000 tested, 3% active | Potency, µM (titrated, usually from 114 µM), most hits filed as inhibitors | purified TGR, DTNB reduction, TNB absorbance 405 nm; further: nearly all actives have a fitted effect of over 60% in size
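First, TGR (20 nM dispensed) and NADPH were mixed with compound. Second, a 15 min room-temperature incubation followed. Third, further NADPH and then DTNB were added to start the reaction. Finally, TNB absorbance was monitored kinetically.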
Giardia FBPA inh-1: Giardia lamblia aldolase inhibition | AID 2451 | 290,000 tested, 0.71% active | purified Giardia FBPA | Potency, µM (series often up to 59.6 µM), actives largely listed as inhibitors; further: nearly all actives have a fitted effect of over 55% in size
Target sequence (A8B2U2 whole entry, looked up): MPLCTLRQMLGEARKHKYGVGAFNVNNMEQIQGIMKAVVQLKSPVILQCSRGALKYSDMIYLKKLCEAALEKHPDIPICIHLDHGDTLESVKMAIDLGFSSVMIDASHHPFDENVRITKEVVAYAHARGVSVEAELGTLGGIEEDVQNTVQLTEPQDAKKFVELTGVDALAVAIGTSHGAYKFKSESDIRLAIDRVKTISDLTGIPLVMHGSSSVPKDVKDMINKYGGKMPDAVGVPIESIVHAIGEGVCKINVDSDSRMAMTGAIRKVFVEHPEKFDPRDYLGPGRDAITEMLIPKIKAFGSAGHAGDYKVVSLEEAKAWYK
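40 nM FBPA preincubated 10 min at RT with compound (up to 57.5 uM final), then substrate plus GAPDH/TPI/NAD/arsenate coupling and diaphorase/resazurin added. Fluorescence read after 20 min at RT, 525/598 nm.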
CHX counter: affects cycloheximide protein synthesis inhibition readout, counter-screen | cell reporter, cycloheximide protein synthesis inhibition counterscreen | AID 2314 | max response, % | 300,000 tested, 12% active; in the data active means max response mostly above about 13%, no sharp cut-off; inactive means mostly below about 14%; further: read at 38.3 µM for the half of the compounds with a filed dose
Shiga inhibitor: Shiga toxin inhibition. Vero cells, Shiga toxin protein synthesis inhibition reporter. inhibition, % at 38.7 µM. 290,000 tested, 9.2% active; in the data active means inhibition mostly above about 28%, no sharp cut-off; inactive means mostly below about 43%
LmPK inhibitor: inhibitors of Leishmania mexicana pyruvate kinase; purified LmPK, Kinase-Glo ATP luminescence, 1 h; 290,000 tested, 0.37% active; Potency, µM (doses to about 57.5 µM), most hits filed as inhibitors; Q27686
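Purified LmPK (0.1 nM) converted ADP (0.1 mM) to ATP with PEP (0.5 mM) in imidazole buffer pH 7.2 with KCl and MgCl2, 1 h at room temperature. ATP was read by Kinase-Glo luminescence; data normalized to uninhibited and no-enzyme controls.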
Giardia growth: inhibitors of Giardia lamblia growth; AID 2785; Giardia lamblia trophozoite growth inhibition; Potency, µM (series often up to 57.5 µM), actives largely listed as inhibitors; shares compounds with Giardia FBPA inh-1; 1,500 tested, 5% active;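 further: trophozoites exposed to compound for 48 h at 37 °C; nearly all actives have a fitted effect of over 70% in size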
Mammal cell tox: toxic to mammalian cells in Giardia aldolase counter-screen | mammalian cell viability counter-screen, qHTS | 1,500 tested, 4% active | AID 2786 | Potency, µM (series often up to 57.5 µM), actives largely listed as inhibitors | shares compounds with Giardia FBPA inh-1;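 further: Chinese hamster ovary cells used as mammalian cytotoxicity surrogate; viability measured as cellular ATP by luminescence; compound exposure lasted 48 h before reading; nearly all actives have a fitted effect of over 60% in size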
Giardia FBPA inh-2: confirmation of Giardia fructose-bisphosphate aldolase inhibitors; shares compounds with Giardia FBPA inh-1; purified Giardia aldolase enzyme activity, qHTS; Potency, µM (doses to about 57.5 µM), usual class: inhibitors; 1,500 tested, 5% active; AID 2787; further: nearly all actives have a fitted effect of over 45% in size
Rabbit FBPA inh: rabbit FBP aldolase inhibition by Giardia aldolase hits; shares compounds with Giardia FBPA inh-1; Potency, µM (titrated, usually from 57.5 µM), hits mostly inhibitors; 1,500 tested, 4% active; Rabbit muscle FBPA enzyme inhibition, selectivity counter-screen; AID 2794; further: nearly all actives have a fitted effect of over 60% in size
Target sequence (P00883 whole entry, looked up): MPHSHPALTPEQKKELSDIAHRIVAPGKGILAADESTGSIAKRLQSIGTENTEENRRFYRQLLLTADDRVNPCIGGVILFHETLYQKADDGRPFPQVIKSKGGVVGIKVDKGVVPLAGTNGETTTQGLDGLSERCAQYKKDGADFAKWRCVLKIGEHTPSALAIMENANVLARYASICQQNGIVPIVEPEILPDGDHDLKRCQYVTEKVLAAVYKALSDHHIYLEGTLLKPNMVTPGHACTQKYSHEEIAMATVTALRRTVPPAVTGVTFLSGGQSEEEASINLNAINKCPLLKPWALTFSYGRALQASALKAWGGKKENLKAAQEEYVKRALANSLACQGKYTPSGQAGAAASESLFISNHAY
GAPDH counter: counter-screen for Giardia aldolase inhibitors: GAPDH coupling enzyme | AID 2795 | Potency, µM (doses to about 57.5 µM), hits mostly inhibitors | shares compounds with Giardia FBPA inh-1 | 1,500 tested, 6% active | GAPDH coupling enzyme counterscreen, biochemical, qHTS; further: nearly all actives have a fitted effect of over 55% in size
A number is an active result; [ ] = dose if it differs, or a comment. Unless noted, the call rests on the fitted dose curve; in most records, active means well fitted curve in the direction sought with a large enough effect; inconclusive means small, poorly fitted or top-dose-only effect, or another doubt; inactive means no such curve, though single readings can be large; an effect the other way counts as inactive or inconclusive.

How did CCc1nc2c(OCC(=O)C(C)(C)C)cccn2c1N(C)C(=O)CC(C)C do in these assays?
Tb PYK inh: inactive

Results for COc1ccc(-c2csc3ncnc(Nc4ccc(OC)c(OC)c4)c23)cc1 ?
Tb PYK inh: inactive; Sm TGR inh: inactive

Results for COc1ccc(-c2nnc(NC(=O)c3ccccc3C)o2)cc1 ?
Tb PYK inh: inactive; Sm TGR inh: inactive; Giardia FBPA inh-1: 16µM; CHX counter: inactive; Shiga inhibitor: inactive; LmPK inhibitor: inactive; Giardia growth: inconclusive; Mammal cell tox: inactive; Giardia FBPA inh-2: inactive; Rabbit FBPA inh: inactive; GAPDH counter: inactive

What do the screens show for `S=C(CN1CCCC1=S)N1CCOCC1`?
Tb PYK inh: inactive

How did COc1ccc(CC(=O)NCc2n[nH]c(=S)n2-c2ccccc2)cc1 do in these assays?
Tb PYK inh: inconclusive; Sm TGR inh: inactive; Giardia FBPA inh-1: inactive; CHX counter: inactive; Shiga inhibitor: inactive; LmPK inhibitor: inactive

How did Cc1cccc(NC(=O)C2CCN(S(=O)(=O)c3ccc(F)cc3)CC2)c1C do in these assays?
Tb PYK inh: inactive; Sm TGR inh: inactive

Results for O=C(O)CC(C(=O)O)N1C(=O)/C(=C/c2ccc(-c3nc4ccccc4s3)o2)SC1=S (stereo not drawn) ?
Tb PYK inh: inactive; Sm TGR inh: inconclusive; Giardia FBPA inh-1: inconclusive; CHX counter: inactive; Shiga inhibitor: inactive; LmPK inhibitor: inactive

Results for CN(C)S(=O)(=O)c1cccc(COC(=O)c2ccc3c(c2)OCO3)c1 ?
Tb PYK inh: inactive; Sm TGR inh: inactive; Giardia FBPA inh-1: inactive; CHX counter: inactive; Shiga inhibitor: inactive; LmPK inhibitor: inactive

Results for Cn1c2ccccc2c2cc(/C=N/NC(=O)c3cc(O)ccc3O)ccc21 ?
Tb PYK inh: inactive; Sm TGR inh: inconclusive; Giardia FBPA inh-1: 25.1µM; CHX counter: 11.9; Shiga inhibitor: inactive; LmPK inhibitor: inactive; Giardia growth: inactive; Mammal cell tox: inactive; Giardia FBPA inh-2: inconclusive; Rabbit FBPA inh: inactive; GAPDH counter: inactive

What do the screens show for `CCNC(=S)NNc1ccccc1`?
Tb PYK inh: inactive; Sm TGR inh: 14µM; Giardia FBPA inh-1: 11µM; CHX counter: inactive; Shiga inhibitor: inactive; LmPK inhibitor: inactive; Giardia growth: inactive[10.4 µM]; Mammal cell tox: inactive; Giardia FBPA inh-2: inactive; Rabbit FBPA inh: inactive; GAPDH counter: inactive

What do the screens show for `COc1cccc(CN2CCNCC2)c1`?
Tb PYK inh: inactive; Sm TGR inh: inactive; Giardia FBPA inh-1: 3.5µM; CHX counter: inactive; Shiga inhibitor: inactive; LmPK inhibitor: inactive; Giardia growth: inconclusive; Mammal cell tox: inactive; Giardia FBPA inh-2: inactive; Rabbit FBPA inh: inactive; GAPDH counter: inactive

Results for O=C(CN1CCOCC1)Nc1c2c(nc3ccccc13)N(Cc1ccccc1)CC2 ?
Tb PYK inh: inactive; Sm TGR inh: inactive; Giardia FBPA inh-1: 15.8µM; CHX counter: inactive; Shiga inhibitor: inactive; LmPK inhibitor: inactive; Giardia growth: inconclusive; Mammal cell tox: inactive; Giardia FBPA inh-2: inactive; Rabbit FBPA inh: inactive; GAPDH counter: inactive

What do the screens show for `CCOc1ccc(NC(=O)Cn2nnc(C(=O)NCc3ccc4c(c3)OCO4)c2N)cc1`?
Tb PYK inh: inactive; Sm TGR inh: inactive; Giardia FBPA inh-1: inactive; CHX counter: inactive; Shiga inhibitor: inactive; LmPK inhibitor: inactive

What do the screens show for `COc1ccc(-n2c(C)n[nH]c2=O)cc1`?
Tb PYK inh: inactive; Sm TGR inh: inactive; Giardia FBPA inh-1: inactive; CHX counter: inactive; Shiga inhibitor: inactive; LmPK inhibitor: inactive

What do the screens show for `[N-]=C=C1C(=O)NC(=O)C([n+]2ccc(-c3ccncc3)cc2)C1c1ccccc1C(F)(F)F` (stereo not drawn)?
Tb PYK inh: inactive; Sm TGR inh: inconclusive; Giardia FBPA inh-1: 14.1µM; CHX counter: inactive; Shiga inhibitor: inactive; LmPK inhibitor: inactive; Giardia growth: inactive; Mammal cell tox: inconclusive; Giardia FBPA inh-2: inconclusive; Rabbit FBPA inh: inconclusive; GAPDH counter: 6.51µM

How did CCNC(=S)NS(=O)(=O)c1ccccc1 do in these assays?
Tb PYK inh: inactive; Sm TGR inh: inactive; Giardia FBPA inh-1: 7.9µM; CHX counter: inactive; Shiga inhibitor: inactive; LmPK inhibitor: inactive; Giardia growth: inactive; Mammal cell tox: inactive; Giardia FBPA inh-2: inactive; Rabbit FBPA inh: inactive; GAPDH counter: inactive

How did COCCOC(=O)c1c(N)n(Cc2ccco2)c2nc3ccccc3nc12 do in these assays?
Tb PYK inh: inactive; Sm TGR inh: inactive; Giardia FBPA inh-1: 7.06µM; CHX counter: inactive; Shiga inhibitor: inactive; LmPK inhibitor: inactive; Giardia growth: inactive; Mammal cell tox: inactive; Giardia FBPA inh-2: inactive; Rabbit FBPA inh: inactive; GAPDH counter: inactive

How did O=c1cc2c(=O)oc3cc(O)c(O)oc3c2c(O)c1O do in these assays?
Tb PYK inh: inactive; Sm TGR inh: inconclusive; Giardia FBPA inh-1: 2.81µM; CHX counter: inactive; Shiga inhibitor: inactive; LmPK inhibitor: inactive; Giardia growth: inactive[10.4 µM]; Mammal cell tox: inactive; Giardia FBPA inh-2: inactive; Rabbit FBPA inh: inconclusive; GAPDH counter: inactive

How did COc1cccc(-c2nn(C)c3sc(C(=O)NCc4ccc(OC)cc4OC)cc23)c1 do in these assays?
Tb PYK inh: inactive; Sm TGR inh: inactive

What do the screens show for `CCN[C@@H]1C[C@H](C)S(=O)(=O)c2sc(S(N)(=O)=O)cc21`?
Tb PYK inh: inactive; Giardia FBPA inh-1: inactive

What do the screens show for `Cc1ccc(SCCN2CCN(C)CC2)cc1`?
Tb PYK inh: inactive; Sm TGR inh: inactive; Giardia FBPA inh-1: 22.4µM; CHX counter: inactive; Shiga inhibitor: inactive; LmPK inhibitor: inactive; Giardia growth: inactive[10.4 µM]; Mammal cell tox: inactive; Giardia FBPA inh-2: inactive; Rabbit FBPA inh: inactive; GAPDH counter: inactive

Results for COc1ccc(OC)c(C2CC(=O)N3CN(c4ccccc4)CSC3=C2C#N)c1 (stereo not drawn) ?
Tb PYK inh: 3.55µM; Sm TGR inh: 10µM; Giardia FBPA inh-1: 1.77µM; CHX counter: inactive; Shiga inhibitor: inactive; LmPK inhibitor: inactive; Giardia growth: inconclusive; Mammal cell tox: inactive; Giardia FBPA inh-2: inactive; Rabbit FBPA inh: inconclusive; GAPDH counter: inactive
